Assay results from PubChem BioAssay (NCI).
About 83,000 compounds went through this panel and 20% of them were active in at least one assay; those are over-represented in the sample as a whole.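 A percent growth of 40 corresponds to 60% growth inhibition; 0 means no net growth; -100 means all cells died. Active threshold: below 10.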 Active and inactive are the calls of the source.

System: 786-0 renal
Assay: NCI-60 one-dose screen, 48 h (100 = growth as untreated, 0 = no growth, -100 = all killed)
Conditions: 10 µM

Row | Compound | growth
1 | CNC(=O)c1cccc(N2CCc3c2ccc(NC(=O)Nc2ccc(N4CCN(C)CC4)c(C(F)(F)F)c2)c3F)c1 | -95.6% (active)
2 | CC(=O)Nc1ccc(-n2cnc3cc(-c4ccc(O)cc4)ccc32)cc1C | 55.7% (inactive)
3 | CN(C)c1nc(NCCNS(=O)(=O)c2ccc(C(=O)/C=C/c3ccccc3)cc2)nc(Nc2ccc(F)cc2)n1 | -20.6% (active)
4 | O=C1CCC(N2Cc3c(C#CCCCNC(=O)c4ccc(NC(=O)[C@@H]5NC6(CCCCC6)[C@@]6(C(=O)Nc7cc(Cl)ccc76)[C@H]5c5cccc(Cl)c5F)cc4)cccc3C2=O)C(=O)N1 (some centres undefined) | 48.4% (inactive)
5 | COc1cc(C2CC(c3ccccc3)=Nc3c(N)nc(N)nc3N2)ccc1Oc1nc(Nc2ccc(F)cc2)nc(N(C)C)n1 (centres undefined) | 43.4% (inactive)
6 | CCOC(=O)C1=C(N)N(c2ccc(Cl)cc2)C2=C(C(=O)CC(C)(C)C2)C1c1ccc(N2CCOCC2)cc1 (centres undefined) | 89.4% (inactive)
7 | O=C(c1ccc(Cl)cc1)C1[C@H](c2ccccc2Br)[C@@H](c2ccccc2)NC12C(=O)Nc1ccc(Cl)cc12 (some centres undefined) | 17.6% (inactive)
8 | Nc1nc(Nc2ccc(Cl)cc2)nn1Cc1cccc(Br)c1 | 37.4% (inactive)
9 | O=S(=O)(Nc1ncccn1)c1ccc(-n2c(-c3ccccc3)nc(-c3ccccc3)c2-c2ccccc2)cc1 | 88% (inactive)
10 | CN1CCc2c(sc3ncnc(N/N=C/c4cn(-c5ccccc5)nc4-c4ccc(Cl)cc4)c23)C1 | 25.3% (inactive)
11 | Nc1nnc(-c2c[nH]c3ncccc23)c(-c2c[nH]c3ccc(Br)cc23)n1 | 40% (inactive)
12 | Cc1cc(=O)oc2cc(OCCCCOc3ccc(/C=C/C(=O)Nc4ccccc4[N+](=O)[O-])cc3)ccc12 | 111% (inactive)
13 | COc1ccc(-c2nc(S(=O)(=O)c3ccc(C)cc3)c(S(C)(=O)=O)o2)cc1 | -33.4% (active)
14 | CN1CCN(Cc2ccc(C(=O)Nc3cccc(Nc4ccc5c(O)cccc5n4)c3)cc2C(F)(F)F)CC1 | -55.9% (active)
15 | O=C1NC(=NC23CC4CC(CC(C4)C2)C3)N/C1=C\c1ccc2ncccc2n1 | 2.78% (active)
16 | COc1csc(/C=N/NC(=O)c2[nH]c3ccc(Br)cc3c2-c2ccccc2)c1 | 4.83% (active)
17 | O=C(Cn1nc(-c2ccccc2)ccc1=O)NNC(=S)NC1CCCCC1 | 105% (inactive)

Row | Compound | growth
18 | NS(=O)(=O)c1ccc(NC(=O)CSc2ccc(-c3ccccc3)nn2)c(Br)c1 | 19.5% (inactive)
19 | O=c1c2ccccc2nc(COc2ccccc2)n1/N=C/c1ccc(F)cc1 | 89.4% (inactive)
20 | O=C(Nc1ccc(Cl)c([N+](=O)[O-])c1)Nc1ccc(Cl)c([N+](=O)[O-])c1 | 10.7% (inactive)
21 | O=C(Nc1ccc(OCc2ccccc2)cc1)Nc1ccc(Cl)c(C(F)(F)F)c1 | 17.9% (inactive)
22 | COc1ccc2nc(Cl)c(-c3cc(-c4ccccc4)nc(N)n3)cc2c1 | 4.34% (active)
23 | CN1CCN(c2ccc(Nc3nc(NCCCNC(=O)c4ccccc4)c4sccc4n3)cc2)CC1 | 24.9% (inactive)
24 | O=C1Nc2ccc(F)cc2/C1=C/c1cccc(OCc2ccccc2)c1 | 33.7% (inactive)
25 | Cc1noc2c(Cc3ccc([N+](=O)[O-])cc3)nn(CC(=O)N/N=C/c3ccc(Cl)cc3)c(=O)c12 | -19.5% (active)
26 | O=c1[nH]c2ccc(Cl)cc2cc1CSc1ccc(Nc2nccc(-c3ccc(Cl)cc3)n2)cc1 | 75.2% (inactive)
27 | O=S(=O)(Nc1ncccn1)c1ccc(-n2c(-c3ccc(Br)cc3)nc(-c3ccccc3)c2-c2ccccc2)cc1 | 34.5% (inactive)
28 | Cc1ccc(C(=O)NNC(=O)CSc2nc3ccccc3c(=O)[nH]2)cc1 | 95.2% (inactive)
29 | CCCn1c(O)c(N=Nc2nc(-c3cc4ccccc4oc3=O)cs2)c2cc(Br)ccc21 | 75.1% (inactive)
30 | CN1CCN(c2ccc(Nc3nc(NCCNC(=O)c4ccc(C(F)(F)F)cc4)c4sccc4n3)cc2)CC1 | -56.6% (active)
31 | CN1CCN(c2ccc(C(=O)/C=C/c3cc(C(F)(F)F)ccc3Cl)cc2)CC1 | -83.1% (active)
32 | CCOc1ccc(/C=N/NC(=O)Cn2nc(Cc3ccccc3)c3onc(C)c3c2=O)cc1 | -51.9% (active)
33 | O=C(NO)c1ccc(-c2nc3ccc4[nH]ncc4c3c3c2CCCC3)cc1 | -8.73% (active)
34 | COc1ccc(-c2ccc(/C=N/NC(=O)c3[nH]c4ccc(Br)cc4c3-c3ccccc3)o2)cc1 | 34.9% (inactive)
